SKOV3 invasion = Primary qHTS assay for Inhibitors of ovarian cancer metastasis using an organotypic tumor microenvironment (TME) model. SKOV3ip1-GFP adhesion/invasion on 3D omental model, fluorescence. Potency, µM (doses to about 45.8 µM), without a hit: top-dose activity change, negative = inhibition, most hits filed as inhibitors. 46,000 compounds, 0.1% hits;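 further: plate controls were DMSO wells for no effect and tomatine positive control wells for full effect; nearly all actives have a fitted effect of over 65% in size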
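Adhesion/invasion was scored as fixed GFP-labeled SKOV3ip1 cell counts (488/509 nm), normalized to DMSO and tomatine controls. Cancer cells in serum-free medium, with four compound doses (0.36-46 umol/L), sat 2 hr at RT then 16 hr at 37 C on a 48 hr fibroblast/mesothelial/ECM culture.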
PMP22 txn = Cell-based coincidence reporter assay to measure PMP22 gene transcription in S16 Pmp22-F2sN cells - Primary screen | Potency, µM (titrated, usually from 57.5 µM), for the others: top-dose activity change, negative = inhibition, hits mostly inhibitors | 43,000 compounds, 2% hits | S16 Pmp22-F2sN Schwann cells, FLuc/NLuc coincidence luminescence, 24 h; active means clear falling dose curves in both reporters; inconclusive means both reporters move, but less clearly or upward; inactive means either reporter flat; the % is the NLuc reporter signal
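Transcriptional readout in edited S16(c9) cells: two luciferases reported from the Pmp22 locus, measured in turn after 24 h compound incubation.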
S16 F2sN tox = Cell viability qHTS assay in S16 Pmp22-F2sN cells | 43,000 compounds, 0.48% hits | AID 1508642, 2021 | S16 Pmp22-F2sN Schwann cells (luciferase reporters placed in the Pmp22 gene) viability, CellTiter-Glo, 24 h | Potency, µM (titrated, usually from 57.5 µM), for inactives: at the highest dose activity change, negative = cytotoxicity, most hits filed as cytotoxic; further: nearly all actives have a fitted effect of over 65% in size
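CellTiter-Glo counter-screen, qHTS, 1536-well. Cells: S16(c9) Pmp22-F2sN, 500-1,000/well in DMEM + 10% FBS. Cpd 23 nL pin transfer, 24 h, 37C/5% CO2. Read: luminescence, CCD imager.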
p53null 39C kill = qHTS Screen for Compounds that Selectively Target Cancer Cells with p53 Mutations: Cytotoxicity of p53 Null Cells at the Nonpermissive Temperature | Potency, µM (series often up to 46.1 µM), for inactives: at the top dose activity, negative = cell killing, hits mostly cytotoxic | H1299 p53-null (neo) cells, 39C, ATPlite viability, 24 h | AID 904, 2007 | 55,000 compounds, 0.97% hits;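 further: 0% = DMSO only and -100% = full killing by 100 µM tamoxifen; nearly all actives have a fitted effect of over 50% in size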
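Concentration-response (up to 46 uM) was run for 24 h at the nonpermissive 39C on H1299-p53A138V or H1299-neo cells. ATP content was measured with ATPlite luminescence. AC50 values were Hill-modeled after normalizing between DMSO and 100 uM tamoxifen killing.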
pS6 MEF inh = Acumen qHTS Assay for Inhibitors of the mTORC1 Signaling Pathway in MEF (Tsc2-/-, p53-/-) Cells: Sytravon. Tsc2-/- p53-/- MEF, phospho-rpS6 immunofluorescence/PI, 24 h. Potency, µM (series often up to 38.3 µM), for the others: at the top dose activity change, negative = inhibition, most hits filed as inhibitors. 44,000 compounds, 0.78% hits. AID 493208, 2011;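 further: plate controls were DMSO for no effect and rapamycin for full effect; nearly all actives have a fitted effect of over 50% in size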
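Plate MEFs (Tsc2-/-, p53-/-, empty vector) in DMEM/10% FBS; after 24 h add compound, incubate 24 h at 37 degree Celsius; fix in PFA/TX-100, block, stain phospho-rpS6 and 10 uM PI; scan at 488 nm; report % positive cells.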
p53null 32C kill = qHTS Screen for Compounds that Selectively Target Cancer Cells with p53 Mutations: Cytotoxicity of p53 Null Cells at the Permissive Temperature; Potency, µM (doses to about 46.1 µM), for the others: at the highest dose activity change, negative = cytotoxicity, actives largely listed as cytotoxic; H1299-neo p53 null cells, ATP luminescence, 24 h, 32C; 55,000 compounds, 0.62% hits;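 further: 0% = DMSO only and -100% = full killing by 100 µM tamoxifen; nearly all actives have a fitted effect of over 55% in size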
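Overnight 37C seeding (600 cells/well) of H1299-neo preceded a 24 hr, 32C exposure to compounds up to 46 uM. ATP levels, read by luminescence after 20 min at RT, indicated surviving cells.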
The depositor's hits bear a star; i = inactive; ? = inconclusive; . = no result given. Sampled rows, rich in hits. Any-hit rate of the full collection: about 3.1%. Unless noted, the call rests on the fitted dose curve; in most records, active means well fitted curve in the direction sought with a large enough effect; inconclusive means small, poorly fitted or top-dose-only effect, or another doubt; inactive means no such curve, though single readings can be large; an effect the other way counts as inactive or inconclusive. Unless noted, on the % scale 0 is the no-effect control and ±100 the full control effect; potency means the concentration at half of the fitted maximal effect.

SMILES | SKOV3 invasion | PMP22 txn | S16 F2sN tox | p53null 39C kill | pS6 MEF inh | p53null 32C kill
C=CCOc1c(Br)cc(CNc2ccc(NC(=O)C(C)C)cc2)cc1OCC | . | . | . | . | . | -24%
CCCCC(=O)O[C@]1(C(=O)CO)[C@@H](C)C[C@H]2[C@@H]3CCC4=CC(=O)C=C[C@]4(C)[C@@]3(F)[C@@H](O)C[C@@]21C | 4% | . | . | . | . | .
COc1cc(NC(=O)Cn2ccn(-c3cc(C)cc(C)c3)c(=O)c2=O)cc(OC)c1 | 10% | -3% | 8% | -21% | 10% | -11%
CC(=O)c1cccc(NC(=O)c2nc3ccccc3n(C)c2=O)c1 | -8% | ? | ? | 2.5µM* | -8% | 2.8µM*
CCN(C(=O)c1c(O)c2c(Cl)cccc2n(C)c1=O)c1ccccc1 | 11% | . | . | . | . | .
COc1ccc(Cl)cc1NC(=O)CSc1nnc2[nH]c(=O)cc(-c3ccccc3)n12 | -3% | ? | 2% | 10% | -7% | 2.5µM*
NC(=O)c1cccc2[nH]c(-c3ccc([C@H]4CCCN4)cc3F)nc12 | 36% | . | . | . | . | .
C[C@H]1O[C@H](O[C@H]2[C@H](O)[C@@H](O)[C@@H](O[C@H]3[C@H](O)[C@@H](O)C(O)O[C@H]3CO)O[C@H]2CO)[C@H](O)[C@@H](O)[C@H]1N[C@H]1C=C(CO)[C@@H](O)[C@H](O)[C@@H]1O (stereo partly specified) | -10% | . | . | . | . | .
Cc1cccc(C(=O)Nc2c(C(=O)NCc3ccc(Cl)cc3)sc3nc(C)cc(C)c23)c1 | -1% | ? | ? | ? | 13µM* | -20%
COC(=O)c1ccccc1NC(=O)c1oc2ccc3c(c2c1C)C(=O)CC(C)(C)O3 | i | -18% | 12% | 4% | 1% | -6%
CC(C)C[C@H](NC(=O)[C@H](Cc1ccccc1)NC(=O)c1cnccn1)B(O)O | -20% | . | . | . | . | .
Fc1ccc(-c2cn3cc(Cc4ccccc4Cl)sc3n2)cc1 | -30% | -4% | -1% | 7.9µM* | -3% | ?
COC(=O)c1c(SCC(=O)Nc2cc(OC)cc(OC)c2)[nH]c2ccc(C)cc2c1=O | -1% | -6% | ? | 3.2µM* | -11% | ?
COc1ccc2c(c1)CC[C@@H](CN(C)CC(=O)O)[C@H]2c1ccccc1 | 4% | . | . | . | . | .
Cc1c(NS(C)(=O)=O)cccc1-c1nc2ccccc2s1 | -8% | ? | -23% | ? | -6% | ?
Cc1cccc2sc(N(Cc3cccnc3)C(=O)CCS(=O)(=O)c3ccccc3)nc12 | -20% | ? | ? | 13µM* | ? | ?
CCc1ccccc1NS(=O)(=O)c1ccc(-c2coc(C)n2)cc1 | -6% | -48% | -26% | 10% | -20% | 7.1µM*
Cc1c(-c2ccc(O)cc2)n(Cc2ccc(OCCN3CCCCCC3)cc2)c2ccc(O)cc12 | 2% | . | . | . | . | .
COc1ccccc1CN1C(=O)C(=O)c2cccc(C)c21 | -3% | -71% | ? | -12% | -2% | -5%
O=C(CO)N1CCC(c2[nH]nc(-c3ccc(Cl)cc3)c2-c2ccncn2)CC1 | -15% | . | . | . | . | .
Cn1c(=O)c2c(nc(NCc3ccccc3)n2Cc2ccccc2)n(C)c1=O | -7% | 13µM* | ? | -5% | -7% | -12%
Cc1ccccc1CNC(=O)Nc1ccc2c(c1)N(C)C(=O)c1ccccc1S2 | i | ? | ? | -1% | -28% | 1%
COc1ccc(-c2cc3nc(C)c(CCC(=O)N4CCN(c5ccccc5F)CC4)c(C)n3n2)c(OC)c1 | 9% | ? | 18% | -2% | 1% | -10%

From PubChem
